Test systems include HCT-15 colon; HT29 colon; SNB-75 CNS; SNB-19 CNS; U251 CNS; PC-3 prostate; SK-MEL-5 melanoma; UACC-62 melanoma; LOX IMVI melanoma; SK-MEL-28 melanoma; SK-MEL-2 melanoma; EKVX NSCLC; UO-31 renal; TK-10 renal; ACHN renal; CAKI-1 renal; A498 renal; CCRF-CEM leukemia; MOLT-4 leukemia; SN12C renal.
Common to all, as to experiment: NCI-60 one-dose screen, 48 h (100 = growth as untreated, 0 = no growth, -100 = all killed)
Common to all, as to conditions: 10 µM unless noted

Compounds without any hit were thinned out: in the full panel of roughly 83,000, 20% have a hit.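 Negative percent growth values reflect cell death: -40 means 40% of the cells present at the start died, and -100 means all died.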 Unmarked numbers belong to inactive results. Activity calls are given as the source filed them. Rule for the calls: active = growth percent below 10; inactive = the rest.

As to `CS(=O)(=O)Nc1cc(-c2ccc3ncnc(Nc4ccc(F)c(Cl)c4)c3c2)ccc1Cl`, the growth in the assay with HCT-15 colon is 41.3%; with HT29 colon, 34.8%; with SNB-75 CNS, 30.5%; in the assay with SNB-19 CNS, 57.6%; with U251 CNS, 42.4%; in the assay on PC-3 prostate it was 36.8%. For the same compound, the growth is 28.8% with SK-MEL-5 melanoma; 53.8% with UACC-62 melanoma; 37.9% with LOX IMVI melanoma; 57.1% in the assay on SK-MEL-28 melanoma; 62.5% in the assay on SK-MEL-2 melanoma; 20.9% in the assay on EKVX NSCLC. Further, the growth in the assay with UO-31 renal was 36.5%; in the assay with TK-10 renal, 17.3%; in the assay on ACHN renal, 27.2%; with CAKI-1 renal, 18.1%; in the assay on A498 renal, 6.7% (active); in the assay with CCRF-CEM leukemia it was 30.2%. In addition, the growth with MOLT-4 leukemia is 40.2%.

Turning to `Clc1cccc(C2Cc3cnccc3-c3[nH]c4ccncc4c32)c1` (stereo unspecified), the growth in the assay with HCT-15 colon is 25.2%; with HT29 colon, 40.9%; in the assay with SNB-75 CNS, 73.6%; with SNB-19 CNS, 53.9%; with U251 CNS, 36.9%; with PC-3 prostate it was 21.1%. Further, the growth was -60.2% (active) in the assay with SK-MEL-5 melanoma; 39.7% in the assay with LOX IMVI melanoma; 62.7% in the assay on SK-MEL-28 melanoma; 61% in the assay on SK-MEL-2 melanoma; 42.9% in the assay on EKVX NSCLC; 56.4% with SN12C renal. For the same compound, the growth in the assay on UO-31 renal is 39.1%; with TK-10 renal it was 53.3%; with ACHN renal, 42.1%; with CAKI-1 renal, 50.8%; with A498 renal it was 39%; with CCRF-CEM leukemia, 49.7%. Further, the growth in the assay with MOLT-4 leukemia was 9.28% (active).

Take `Oc1nc(NCc2ccccc2)sc1/C=C1\C=Nc2ncccc21`: the growth is 67.4% in the assay with HCT-15 colon; 57.9% in the assay with HT29 colon; 37.3% with SNB-75 CNS; 63.3% with SNB-19 CNS; 51.1% with U251 CNS; 71.3% with PC-3 prostate. Besides, the growth in the assay on SK-MEL-5 melanoma is 70%; in the assay on UACC-62 melanoma it was 69.7%; in the assay with LOX IMVI melanoma, 52.1%; in the assay on SK-MEL-28 melanoma it was 69.2%; in the assay with SK-MEL-2 melanoma, 72.9%; with EKVX NSCLC it was 73.7%. Besides, the growth in the assay on UO-31 renal was 84.8%; in the assay with TK-10 renal it was 64.4%; with ACHN renal, 29.2%; in the assay with CAKI-1 renal, 74.6%; in the assay on A498 renal, 63.4%; in the assay on CCRF-CEM leukemia, 49.6%. In addition, the growth in the assay with MOLT-4 leukemia was 52.4%.

In the case of `COc1ccc(C(=O)Nc2ncc(Cc3ccc(Cl)cc3)s2)cc1`, the growth was 8.72% (active) with HCT-15 colon; 6.03% (active) in the assay with HT29 colon; 20% with SNB-75 CNS; 23.9% with SNB-19 CNS; 25.2% in the assay on U251 CNS; 22.7% in the assay with PC-3 prostate. The growth in the assay on SK-MEL-5 melanoma was -1.16% (active); in the assay with LOX IMVI melanoma, 19.8%; in the assay on SK-MEL-28 melanoma, 52.3%; in the assay with SK-MEL-2 melanoma, 23.9%; in the assay with EKVX NSCLC, 36.5%; in the assay on SN12C renal, 24.8%. Moreover, the growth is 37.4% in the assay on UO-31 renal; 58.9% in the assay with TK-10 renal; 25.6% in the assay on ACHN renal; 18.4% in the assay on CAKI-1 renal; -18.5% (active) with A498 renal; 14.5% with CCRF-CEM leukemia. In addition, the growth in the assay with MOLT-4 leukemia was 12.3%.

Regarding `c1ccc(-c2c(-c3ccccc3)[n+](Cc3ccc4ccccc4c3)cn2Cc2ccc3ccccc3c2)cc1`, the growth in the assay with HCT-15 colon was -93.3% (active); in the assay on HT29 colon, -89.9% (active); in the assay with SNB-75 CNS, -67.6% (active); in the assay on SNB-19 CNS it was -66.4% (active); in the assay with U251 CNS it was -90% (active); in the assay on PC-3 prostate, -91.8% (active). Also, the growth was -100% (active) with SK-MEL-5 melanoma; -99.5% (active) with LOX IMVI melanoma; -91.5% (active) with SK-MEL-28 melanoma; -79.4% (active) in the assay with SK-MEL-2 melanoma; -46.7% (active) with EKVX NSCLC; -76% (active) in the assay with SN12C renal. In addition, the growth in the assay with UO-31 renal is -22.4% (active); with TK-10 renal it was -81.2% (active); in the assay on ACHN renal, -100% (active); in the assay with CAKI-1 renal, -9.42% (active); in the assay on A498 renal it was -95.4% (active); in the assay with CCRF-CEM leukemia, -66% (active). The growth in the assay with MOLT-4 leukemia is -67.7% (active).

As to `COc1c2c(cc3c1C(=O)N[C@@H]1[C@@H](O)[C@@H](O)[C@H](O)C[C@@H]31)OCCO2`, the growth in the assay with HCT-15 colon was 102%; in the assay on HT29 colon, 106%; in the assay on SNB-75 CNS it was 99.3%; in the assay with SNB-19 CNS it was 102%; in the assay on U251 CNS it was 100%; in the assay with PC-3 prostate, 97.7%. Besides, the growth is 99.1% in the assay with SK-MEL-5 melanoma; 96.7% with UACC-62 melanoma; 101% in the assay with LOX IMVI melanoma; 106% with SK-MEL-28 melanoma; 100% with SK-MEL-2 melanoma; 98.2% with EKVX NSCLC. Further, the growth in the assay with UO-31 renal is 86.4%; with TK-10 renal, 95.7%; in the assay on ACHN renal, 103%; in the assay on CAKI-1 renal, 94%; in the assay with CCRF-CEM leukemia, 105%; in the assay on MOLT-4 leukemia it was 99.6%.

On to `Cc1cccc(N=Nc2cccc(C)c2)c1`, for which the growth in the assay on HCT-15 colon was 96.3%; in the assay with HT29 colon, 102%; in the assay with SNB-75 CNS, 132%; with SNB-19 CNS, 92.4%; with U251 CNS, 106%; in the assay on PC-3 prostate, 104%. Further, the growth in the assay on SK-MEL-5 melanoma was 105%; in the assay with LOX IMVI melanoma, 105%; in the assay with SK-MEL-28 melanoma, 107%; in the assay with SK-MEL-2 melanoma, 110%; in the assay with EKVX NSCLC, 96.2%; in the assay on SN12C renal, 96.7%. Besides, the growth with UO-31 renal was 86.8%; in the assay on TK-10 renal it was 114%; in the assay with ACHN renal, 99.8%; in the assay with CAKI-1 renal, 96.2%; in the assay with A498 renal, 93.8%; with CCRF-CEM leukemia, 108%. The growth in the assay on MOLT-4 leukemia was 111%.

For `CCN1C(=O)N(c2ccccc2)C2NC(=S)N(/N=C/C=C/c3ccccc3OC)C21` (stereo unspecified), the growth with HCT-15 colon is 8.49% (active); with HT29 colon it was 7.61% (active); with SNB-75 CNS, 25.2%; in the assay on SNB-19 CNS, 32.7%; in the assay on U251 CNS, 15.6%; in the assay on PC-3 prostate it was 29.3%. Further, the growth with SK-MEL-5 melanoma is -14.1% (active); in the assay on UACC-62 melanoma, 32.6%; in the assay on LOX IMVI melanoma, 15.4%; in the assay with SK-MEL-28 melanoma, 57.7%; in the assay with SK-MEL-2 melanoma, 50.8%; in the assay on EKVX NSCLC, 54%. Further, the growth in the assay on UO-31 renal was 34.7%; in the assay with TK-10 renal, 75.7%; with ACHN renal, 29.2%; in the assay on CAKI-1 renal, 19.5%; with A498 renal, 3.46% (active); in the assay with CCRF-CEM leukemia it was 11.4%. Also, in the assay with MOLT-4 leukemia, the growth is 13.3%.

(Values after PubChem BioAssay (NCI).)
